Screening results (PubChem BioAssay)
A selection: hits, their analogues and other compounds. The true share with any hit is near 2.2%.
FMDV inh: antivirals against foot and mouth disease virus; FMDV antiviral cell-based qHTS; actives 1.2% (n = 410,000); Potency, µM (doses to about 57.9 µM), most hits filed as inhibitors; calls by dose curve; tested in HEK293T cells; also: read-out not given here; nearly all actives have a fitted effect of over 45% in size
Vaccinia Venus: vaccinia inhibition (Venus reporter) | Vaccinia virus Venus reporter expression, fluorescence | Potency, µM (series often up to 36.5 µM), most hits filed as inhibitors | actives 0.46% (n = 330,000); calls by dose curve; tested in A549 cells; also: nearly all actives have a fitted effect of over 30% in size
VACV mCherry inh: inhibitors of vaccinia virus infection (mCherry reporter signal) | actives 0.63% (n = 310,000) | Vaccinia virus mCherry reporter infection, fluorescence | Potency, µM (highest dose often 36.5 µM), hits mostly inhibitors | AID 720579; calls by dose curve; tested in A549 cells; also: nearly all actives have a fitted effect of over 35% in size
FBPA Giardia inh: inhibitors of Giardia lamblia fructose-1,6-bisphosphate aldolase; purified Giardia FBPA; Potency, µM (series often up to 59.6 µM), hits mostly inhibitors; actives 0.71% (n = 290,000); active = well fitted inhibition curve with a large enough effect; inconclusive = small, poorly fitted or top-dose-only effect, or effect the other way; also: nearly all actives have a fitted effect of over 55% in size
Target sequence (A8B2U2 whole entry, looked up): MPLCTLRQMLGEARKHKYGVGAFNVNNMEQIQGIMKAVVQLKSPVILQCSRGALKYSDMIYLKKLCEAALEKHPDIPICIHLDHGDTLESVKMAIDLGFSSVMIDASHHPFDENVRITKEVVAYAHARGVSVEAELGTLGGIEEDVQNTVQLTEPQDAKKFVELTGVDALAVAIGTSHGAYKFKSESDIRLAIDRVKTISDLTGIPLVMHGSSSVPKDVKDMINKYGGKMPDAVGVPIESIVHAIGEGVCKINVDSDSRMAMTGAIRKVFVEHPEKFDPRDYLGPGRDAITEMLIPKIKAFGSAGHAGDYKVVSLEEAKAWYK
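Giardia FBPA (40 nM reagent) was preincubated 10 min at RT with compound (up to 57.5 uM final), then substrate plus GAPDH/TPI/NAD/arsenate coupling system with diaphorase/resazurin was added; resorufin fluorescence (525/598 nm) was read after 20 min.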
Each line names hits and unclear results; the compound was inactive in the other large screens.

CC(=O)c1ccc(-c2ccc3c4c(ccc3c2)OC(CNC(=O)[C@@H]2CCCN2C(C)=O)C4)s1 (some centres not stated)	none (no result: FBPA Giardia inh)
O=c1[nH]c(=O)n(C2OC(CO)C(O)C2O)cc1F (configuration not stated)	Vaccinia Venus inconclusive, VACV mCherry inh 1µM (no result: FBPA Giardia inh)
CCC(C)[C@@H](NC(=O)OC(C)(C)C)c1nnc(S(=O)(=O)Cc2cccc(C)c2)o1 (some centres not stated)	FMDV inh 31.6µM, Vaccinia Venus inconclusive (no result: VACV mCherry inh)
N#CC1c2ccccc2-n2nncc2CN1Cc1cc(Cl)cc(Cl)c1 (configuration not stated)	FMDV inh 8.9µM (no result: FBPA Giardia inh)
O=S(=O)(c1ccc(NC(=S)NCCC(c2ccccc2)c2ccccc2)cc1)N1CCOCC1	FMDV inh inconclusive, Vaccinia Venus 11.2µM, VACV mCherry inh 10µM
C=CC1=C2C=C(C3CC3)N(c3ccc(OC)cc3)C=C2C(=O)C(C)(OC(=O)c2ccco2)C1=O (configuration not stated)	none (no result: FMDV inh, Vaccinia Venus, VACV mCherry inh)
O=C(COC(=O)c1c2c(nc3ccccc13)/C(=C\c1ccco1)CC2)NC1CCCC1	none (no result: FBPA Giardia inh)
COCC1CCCN(Cc2ccc3c(c2)CN(C(=O)c2ccc(-n4cccn4)cc2)CCO3)C1 (configuration not stated)	none (no result: FBPA Giardia inh)
CC1CCc2c(sc3nc(C(C)(C)C)nc(N4CCN(C(=O)CCl)CC4)c23)C1 (configuration not stated)	FMDV inh 20µM, Vaccinia Venus inconclusive
COc1ccc(-c2cc(CNC(C)=O)on2)cc1	none (no result: VACV mCherry inh)
On1c2c(c3c4nonc4ccc31)CCCC2	FBPA Giardia inh 5.61µM (no result: FMDV inh, Vaccinia Venus, VACV mCherry inh)
O=C1C=CC(=O)N1CCCCCCN1C(=O)C=CC1=O	FMDV inh 39.8µM
Cc1nc2ccc(NC(=O)c3ccccc3)cc2c(=O)n1Cc1ccc(F)cc1	FMDV inh 28µM, Vaccinia Venus inconclusive (no result: FBPA Giardia inh)
Cc1nc(NC(C)c2ccccc2)c2oc3ccccc3c2n1 (configuration not stated)	FMDV inh 13µM, Vaccinia Venus inconclusive, VACV mCherry inh inconclusive
O=C(CN(C1CCCCC1)S(=O)(=O)c1ccccc1)NCC1CCCO1 (configuration not stated)	none
COc1ccccc1C1CN(Cc2cn(C)nc2C)Cc2ccccc2O1 (configuration not stated)	none (no result: FBPA Giardia inh)
COc1ccc(/C=N\NC(=O)c2ccc(-c3ccccc3)cc2)c(OC)c1OC	none (no result: FBPA Giardia inh)
Cc1ccc(-c2csc(N3CCN(CCCn4c(-c5ccncc5)nc5ccccc54)CC3)n2)cc1	FMDV inh inconclusive, Vaccinia Venus inconclusive, VACV mCherry inh 10µM
COc1cc(C2C3=C(COC3=O)Oc3cc4c(cc32)OCO4)cc(OC)c1O (configuration not stated)	Vaccinia Venus inconclusive, VACV mCherry inh 31.6µM (no result: FBPA Giardia inh)
O=C(C1CCC(CNS(=O)(=O)c2cccs2)CC1)N1CCN(c2ccc(Cl)cc2)CC1 (configuration not stated)	FMDV inh 32µM, Vaccinia Venus inconclusive, VACV mCherry inh inconclusive (no result: FBPA Giardia inh)
CCCCc1c(-c2ccccc2Br)ncn1CCc1ccccc1OC	FMDV inh inconclusive (no result: FBPA Giardia inh)
CC(=O)OC1CCC2(C)C(=CCC3C2CCC2(C)C3CC3OC4(CCC(C)CN4)C(C)C32)C1 (configuration not stated)	none
c1ccc2sc(C3CCN(Cc4nnnn4Cc4ccc5c(c4)OCO5)CC3)nc2c1	FMDV inh 20µM, Vaccinia Venus inconclusive, VACV mCherry inh inconclusive
CC(C)CCNC(=O)C(c1ccc(O)cc1)N(Cc1cccs1)C(=O)C1COc2ccccc2O1 (configuration not stated)	FMDV inh inconclusive, Vaccinia Venus 28µM, VACV mCherry inh 11µM
COc1ccc(CSc2ccc(-c3nc4ccccn4c3NCc3ccccc3)cc2OC)cc1	FMDV inh inconclusive (no result: FBPA Giardia inh)
C[C@]12c3[nH]c4cc(-c5ccco5)ccc4c3CCN1C(=O)[C@@H](CC(=O)NCC13CC4CC(CC(C4)C1)C3)C[C@@H]2C(=O)N1CCCCC1	Vaccinia Venus inconclusive, VACV mCherry inh 11µM (no result: FBPA Giardia inh)
C=C(NNC(C)=O)c1ccc(O)cc1	none (no result: FMDV inh, FBPA Giardia inh)
COc1ccccc1N1CCN(c2nc(CNC(=O)C3CC34CCCC4)nc3ccccc23)CC1 (configuration not stated)	none (no result: FBPA Giardia inh)
COc1ccc(C(=O)/C=C/C(=O)N(CC(=O)NC2CCCCC2)Cc2ccccc2)c(O)c1	FMDV inh 8.91µM
COC(=O)c1c(OCc2ccccn2)cc(=O)n2c1CCN(C(=O)c1cc(C(C)C)nn1C)CC2	none (no result: FBPA Giardia inh)
CN(C)c1ccc(NC(=S)c2ccccn2)cc1	FMDV inh 2.8µM, FBPA Giardia inh inconclusive
O=C(Oc1ccc(C(=S)N2CCOCC2)cc1)c1ccc([N+](=O)[O-])cc1[N+](=O)[O-]	none (no result: Vaccinia Venus, VACV mCherry inh)
O=C(CSc1n[nH]c(=O)n1C1CC1)Nc1cc(Cl)ccc1Oc1ccccc1	FMDV inh 14.1µM (no result: Vaccinia Venus, VACV mCherry inh)
CC(Oc1ccccc1)C(=O)NCC1Cc2cc(F)cc(-c3ccccn3)c2O1 (configuration not stated)	none (no result: FBPA Giardia inh)
NCCc1ccc(OCc2ccccc2)c(OCc2ccccc2)c1	Vaccinia Venus inconclusive, VACV mCherry inh 17.8µM (no result: FBPA Giardia inh)
Cc1cnc(-n2ncc(C(=O)NC(C)(C)CO)c2-c2cccs2)nc1-c1ccc(F)cc1	none (no result: FBPA Giardia inh)
Cc1csc(Sc2ccc(S(=O)(=O)N3CCCC3)cn2)n1	Vaccinia Venus inconclusive, VACV mCherry inh 8.9µM
C=CCn1c(SCC(=O)c2cccs2)nc2sc(CC)cc2c1=O	FMDV inh 20µM (no result: Vaccinia Venus, VACV mCherry inh)
O=C(COC(=O)C1(c2ccc(F)cc2)CCCC1)NCc1ccc2c(c1)OCO2	FMDV inh 40µM (no result: Vaccinia Venus, VACV mCherry inh)
CC(C)Nc1nc(C#N)nc(Nc2ccccc2)n1	none (no result: FMDV inh, Vaccinia Venus, VACV mCherry inh)
O=C1C2C3C=CC(C3)C2C(=O)N1CNc1ccc(O)cc1 (configuration not stated)	FBPA Giardia inh 3.15µM (no result: FMDV inh, Vaccinia Venus, VACV mCherry inh)
COc1ccc(N/C(N)=N/c2nc(C)cc(C)n2)cc1	none (no result: FBPA Giardia inh)
CCCCc1c(-c2ccccc2OC)ncn1CCc1ccccc1OC	FMDV inh 22.4µM, Vaccinia Venus inconclusive, VACV mCherry inh inconclusive (no result: FBPA Giardia inh)
Cc1nc(Nc2ccc(C(=O)O)cc2)sc1-c1ccccc1	FMDV inh 7.08µM
Cc1cc(C)n(-c2nc(Nc3ccccc3C(F)(F)F)nc(-n3nc(C)cc3C)n2)n1	FMDV inh inconclusive, Vaccinia Venus 12.6µM (no result: VACV mCherry inh)
Cn1c(N)c(C(=O)CCl)c(=O)n(Cc2ccccc2)c1=O	FMDV inh 28.2µM, Vaccinia Venus inconclusive
Cc1cc(C)nc(/N=C(\N)Nc2cccc(OCc3ccccc3)c2)n1	FMDV inh 32µM (no result: Vaccinia Venus, VACV mCherry inh)
COc1cc(CCNC2=CC(=O)c3ncccc3C2=O)ccc1O	FMDV inh 39.8µM, Vaccinia Venus 10µM, VACV mCherry inh 10µM (no result: FBPA Giardia inh)
CC1=C(C(=O)N(C)C)CC(CC(=O)NC(c2ccccc2)c2ccccc2)C(=O)N1Cc1ccc(C(C)(C)C)cc1 (configuration not stated)	Vaccinia Venus inconclusive (no result: FBPA Giardia inh)
CC(C)OCc1cc(CN2CCN(c3ccccc3)CC2)c(O)c2ncccc12	FMDV inh inconclusive, Vaccinia Venus inconclusive, VACV mCherry inh 11µM (no result: FBPA Giardia inh)
Cc1ccccc1OCC(=O)Nc1ccc(C)c(S(=O)(=O)N2CCCCCC2)c1	VACV mCherry inh inconclusive (no result: FBPA Giardia inh)
Cc1nc(CN2CCN(C(=O)CC3(c4ccccc4Cl)CC(=O)N(C)C3=O)CC2)cs1 (configuration not stated)	none (no result: FBPA Giardia inh)
COC(=O)[C@H](CC(C)C)NC(=O)c1ccc(NC[C@@H](N)CS)cc1-c1cccc2ccccc12	none (no result: FMDV inh, Vaccinia Venus, VACV mCherry inh)
Cn1cc(CN2CCOc3ccc(C(O)C4CCCCC4)cc3C2)cn1 (configuration not stated)	none (no result: FBPA Giardia inh)
CN(C)CC(=O)c1c(N)n(Cc2ccccc2)c(=O)n(C)c1=O	none
Cc1ccc(F)cc1S(=O)(=O)NCc1nc(N2CCCC2)c2cccc(C)c2n1	none (no result: FBPA Giardia inh)
COc1ccc(C2=C(Nc3ccc(Br)c(C)c3)c3ccccc3C2=O)cc1	FMDV inh 28.2µM (no result: FBPA Giardia inh)
COc1ccc(OC)c(CN2CCCC(c3nc(-c4ccncc4)ncc3-c3ccccc3C)C2)c1 (configuration not stated)	none (no result: FBPA Giardia inh)
Cc1ccccc1NC(=O)c1ccc(F)c(S(=O)(=O)N2CCN(c3ccccn3)CC2)c1	FMDV inh 22.4µM (no result: Vaccinia Venus, VACV mCherry inh)
